One may read the inhibition as the change of the read-out against control, counted positive when it falls.

Structures are written as SMILES. Out of some 360,000 compounds screened, about 2,100 (0.58%) were called active. The entries come from a sample that favours actives as a whole. Values without a mark were called inactive.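 Rule for the calls: active = inhibition at 20 µM, scaled to each plate's controls, above about 33% (limit read from the data); inactive = the rest.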

For the test, the target named is 26S proteasome non-ATPase regulatory subunit 14 (Homo sapiens) (UniProt O00487). Briefly: Rpn11 (PSMD14) deubiquitinase inhibitors, primary screen, biochemical, fluorescence polarization, uHTS (AID 588493). The conditions noted are these: human 26S proteasome, Ub4-pepOG fluorescence polarization, at 20 µM, hits give high values. (In general: Fluorescence polarisation rises when a labelled molecule tumbles more slowly, as on binding a larger partner.)
Chain of 26S proteasome non-ATPase regulatory subunit 14 (Homo sapiens) (O00487 whole entry, looked up): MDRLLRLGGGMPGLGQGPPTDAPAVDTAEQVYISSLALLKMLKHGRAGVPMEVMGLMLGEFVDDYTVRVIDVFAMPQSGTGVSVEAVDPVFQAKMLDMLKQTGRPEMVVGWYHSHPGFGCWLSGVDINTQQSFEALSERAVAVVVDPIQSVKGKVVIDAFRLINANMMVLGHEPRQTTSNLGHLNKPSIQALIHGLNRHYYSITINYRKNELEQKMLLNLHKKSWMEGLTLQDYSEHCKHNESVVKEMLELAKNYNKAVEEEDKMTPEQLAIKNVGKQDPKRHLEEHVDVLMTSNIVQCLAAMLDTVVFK
`Cc1cccc(N2C(=O)NC(=O)/C(=C\c3cnn(-c4ccccc4)c3)C2=O)c1`: the inhibition was 119% (active).

For the compound `CCN1C(=O)C(=Cc2c(C)n(CC(=O)NCC3CCCO3)c3ccccc23)C(=O)N(CC)C1=S` (stereo not given), the inhibition was 62% (active).

For `COC(=O)C1=C(c2ccc(F)cc2OCc2ccccc2)C[C@@H]2CC[C@H]1N2C(=O)NCc1ccc(Cl)cc1`, the inhibition was 7.7% [20S core pre-blocked with epoxomicin].

`c1cc2c(c(NC3=NCCCS3)c1)CCCC2`: the inhibition is 3.9%.

`O=C(N/N=C/c1c(O)n(Cc2ccccc2)c(=O)[nH]c1=O)c1ccccc1`: the inhibition is -6.7%.

For the compound `Cn1c(C(=O)N2CCC(C(=O)N3CCC4(CC3)OCCO4)CC2)cc2sccc21`, the inhibition is 3.9%.

Regarding `CN(C)C(=O)Oc1ccc2c(c1)O/C(=C\c1ccccc1)C2=O`, the inhibition is 5.7%.

Regarding `COc1ccc(C2C=C(C)Oc3c2c(=O)oc2ccccc32)cc1OC` (stereo not given), the inhibition is 6% [20S core pre-blocked with epoxomicin].

With `O=c1[nH]c(=O)n(Cc2ccccc2)c(O)c1/C=N/Nc1c(F)c(F)c(F)c(F)c1F`, the inhibition was 41.6% (active).

In the case of `O=C(C1CC(=O)N(C2CCCC2)C1)N1CCC2(CC1)OCCO2` (stereo not given), the inhibition is 3.4%.

With `Cn1c(O)c(C(=Nc2ccc(F)cc2)c2ccccc2)c(=O)n(C)c1=O`, the inhibition was -3.9%.

As to `Fc1cccc(F)c1CN1CCN(Cc2c(F)cccc2F)CC1`, the inhibition is -4.8%.

Regarding `COc1ccc(C2NCc3ccc4c(c3-n3cccc32)OCO4)cc1OC` (stereo not given), the inhibition was 7.6%.

With `O=c1[nH]c(=O)n(CCc2ccccc2)c(O)c1/C=N/N1CCOCC1`, the inhibition was 5.5%.

For the compound `CCc1cccc2c(C#N)cn(CC(=O)N3CCOCC3)c12`, the inhibition is -6.2%.

Source of the values: PubChem BioAssay AID588493 (Sanford-Burnham Center for Chemical Genomics, 2011).
